The text below walks through data of PubChem BioAssay.

Inconclusive results are not listed. Active and inactive are the calls of the source.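 How the source made its calls, unless noted: active means differentiation response of at least 50%, scaled between solvent and reference control, from cells with both markers; inactive means the rest.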

Experiment [1] can be described thus: yeast TOR pathway RPL19A-GFP modulators, primary screen, cell-based, S. cerevisiae, multiplex flow cytometry (AID 1862; in the data active means percent of DMSO control GFP below about 86%;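 further: lower values mimic rapamycin by blocking the RPL19A rise seen in DMSO cells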). Particulars: S. cerevisiae RPL19A-GFP strain, flow cytometry fluorescence, 3 h; at 10 µM; stronger effect = lower value.
Experiment [2] can be described thus: modulators of MEP2-GFP levels in yeast, primary screen, S. cerevisiae, multiplex flow cytometry (AID 1867;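 active means GFP response, as percent of the DMSO control, above the screen-wide mean plus 3 SD, about 139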;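 further: median GFP channel fluorescence of barcode-gated MEP2-GFP cells measured by flow cytometry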). Particulars: S. cerevisiae MEP2-GFP strain, 3 h, at 10 µM, stronger effect = higher value, 100% means same as DMSO wells.
Experiment [3] can be described thus: modulators of CIT2-GFP expression in yeast, primary screen, S. cerevisiae, GFP fusion, multiplex flow cytometry (AID 1870;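 active means percent response above a set limit, the screen-wide mean plus 3 SD, cut at about 130% in these data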;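 further: barcoded CIT2-GFP strain pooled with four other GFP strains with rapamycin as positive control; median GFP fluorescence per well over plate mean of DMSO wells so 100% = DMSO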). Particulars: 3 h, at 10 µM, stronger effect = higher value. (In flow cytometry, cells or beads pass a laser one at a time.)
Experiment [4] in a line: modulators of LAP4-GFP expression in yeast, primary screen, S. cerevisiae, multiplex flow cytometry (AID 1873;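 active means GFP signal, as percent of the solvent control, above the screen mean plus 3 SD, about 149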). Particulars: 3 h, at 10 µM, stronger effect = higher value.
A short description of experiment [5]: modulators of AGP1-GFP expression in yeast TOR pathway, primary screen, cell-based, multiplex flow cytometry, S. cerevisiae (AID 1887;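 active means GFP signal above the screen-wide mean plus 3 SD, that is over about 124.5% of the solvent control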;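 further: AGP1-GFP fusion strain of S. cerevisiae within a five-strain barcoded multiplex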). Particulars: 3 h, at 10 µM, stronger effect = higher value.
The nature of experiment [6]: inhibitors of CD8+ T cell-vesicle binding, pilot screen, LFA-1/ICAM-1 modulator project, MLPCN validation set, flow cytometry (AID 2523;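 active means response below a set limit, under 55% cells CD8-positive and vesicle-bound, and CD8 cells' 90th-percentile brightness under 279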;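 on vesicle binding response: mean PE anti-B7-1 fluorescence of CD8+ cells relative to row control; 100% = QL9-loaded vesicles with DMSO vehicle in the same plate row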). Particulars: 2C mouse CD8+ T cells, at 7 µM, stronger effect = lower value; double positive events: measured here: CD8+/vesicle+ event percentage.
For experiment [7], the target named is Integrin beta-1 (Homo sapiens) + Integrin alpha-4 (Homo sapiens) (UniProt P13612+P05556). Description: inhibition of HUTS-21 binding to VLA-4, pilot screen, VLA-4 allosteric modulator project, U937 cells, HUTS-21 mAb, flow cytometry, validation set (AID 2674;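 active means inhibition above 50%, about 3 SD of the validation set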;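 further: antibody binding induced by the VLA-4 ligand LDV present at three times its Kd; 0% = LDV ligand with antibody and no compound and 100% = antibody without LDV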). Particulars: HUTS-21 LIBS mAb binding, at 6.7 µM, stronger effect = higher value, binding induced by LDV ligand.
Chain of Integrin beta-1 (Homo sapiens) + Integrin alpha-4 (Homo sapiens) (P05556 whole entry, looked up): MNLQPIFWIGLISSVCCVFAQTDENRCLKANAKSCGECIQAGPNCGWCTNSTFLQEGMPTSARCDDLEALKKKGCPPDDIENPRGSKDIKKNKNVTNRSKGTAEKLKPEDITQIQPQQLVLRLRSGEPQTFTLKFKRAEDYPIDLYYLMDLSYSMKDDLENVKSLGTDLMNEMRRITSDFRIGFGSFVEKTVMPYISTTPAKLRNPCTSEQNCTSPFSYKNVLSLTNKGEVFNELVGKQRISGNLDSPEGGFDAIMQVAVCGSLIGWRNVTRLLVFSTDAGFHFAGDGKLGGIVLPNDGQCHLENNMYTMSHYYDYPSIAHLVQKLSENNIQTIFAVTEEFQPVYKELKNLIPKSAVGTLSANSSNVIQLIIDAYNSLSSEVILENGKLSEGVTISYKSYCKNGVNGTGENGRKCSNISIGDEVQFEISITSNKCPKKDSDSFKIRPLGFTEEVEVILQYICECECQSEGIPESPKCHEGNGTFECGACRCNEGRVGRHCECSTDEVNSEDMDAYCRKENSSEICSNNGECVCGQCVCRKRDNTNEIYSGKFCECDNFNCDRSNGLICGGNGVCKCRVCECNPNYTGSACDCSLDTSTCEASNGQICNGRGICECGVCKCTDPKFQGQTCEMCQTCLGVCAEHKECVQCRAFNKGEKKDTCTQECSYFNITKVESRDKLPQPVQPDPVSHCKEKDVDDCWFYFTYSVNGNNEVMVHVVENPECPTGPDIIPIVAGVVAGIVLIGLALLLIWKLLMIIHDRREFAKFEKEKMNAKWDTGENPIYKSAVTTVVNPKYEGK
Chain of Integrin beta-1 (Homo sapiens) + Integrin alpha-4 (Homo sapiens) (P13612 whole entry, looked up): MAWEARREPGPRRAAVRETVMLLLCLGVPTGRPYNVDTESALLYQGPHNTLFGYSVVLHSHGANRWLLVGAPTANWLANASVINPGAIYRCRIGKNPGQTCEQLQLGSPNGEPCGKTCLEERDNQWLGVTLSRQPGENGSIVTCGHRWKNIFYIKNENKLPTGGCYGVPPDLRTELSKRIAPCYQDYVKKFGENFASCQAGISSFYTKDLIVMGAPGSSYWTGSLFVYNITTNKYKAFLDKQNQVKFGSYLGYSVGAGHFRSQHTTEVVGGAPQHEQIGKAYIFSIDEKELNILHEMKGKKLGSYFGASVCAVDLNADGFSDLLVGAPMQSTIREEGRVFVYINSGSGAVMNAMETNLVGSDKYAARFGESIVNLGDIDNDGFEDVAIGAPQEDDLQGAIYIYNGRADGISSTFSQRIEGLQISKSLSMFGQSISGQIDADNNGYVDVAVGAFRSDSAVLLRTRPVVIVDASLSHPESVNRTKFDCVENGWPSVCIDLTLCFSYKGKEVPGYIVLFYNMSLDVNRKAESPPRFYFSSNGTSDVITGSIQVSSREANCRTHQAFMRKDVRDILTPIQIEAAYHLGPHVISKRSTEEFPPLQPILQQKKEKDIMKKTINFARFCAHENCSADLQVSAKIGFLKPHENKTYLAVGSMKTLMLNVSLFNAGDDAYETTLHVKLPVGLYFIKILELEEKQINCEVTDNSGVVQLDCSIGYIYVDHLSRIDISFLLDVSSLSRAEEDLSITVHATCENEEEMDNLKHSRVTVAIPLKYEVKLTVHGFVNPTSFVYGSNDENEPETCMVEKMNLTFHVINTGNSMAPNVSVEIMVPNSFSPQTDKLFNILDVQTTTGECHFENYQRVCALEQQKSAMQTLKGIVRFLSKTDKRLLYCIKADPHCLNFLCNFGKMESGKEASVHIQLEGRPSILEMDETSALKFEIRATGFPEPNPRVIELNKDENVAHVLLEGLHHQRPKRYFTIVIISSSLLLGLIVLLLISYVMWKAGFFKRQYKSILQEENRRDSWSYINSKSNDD

Experiment [8] in a line: superoxide lowering in aged yeast cells, pilot screen, validation compound set (AID 2706;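 active means superoxide response below 65% of plate, a cut near 3 SD across the whole screen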;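 further: yeast exposed to compound for one week at 30 degrees C before staining; 100% = mean of all compound wells on the same plate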). Particulars: S. cerevisiae aging, superoxide DHE fluorescence; at 10 µM; stronger effect = lower value.
For experiment [9], the target named is Beta-adrenergic receptor kinase 1 (Homo sapiens) (UniProt P25098). The experiment is described as follows: GRK2 binders displacing RNA aptamer, biochemical, validation, human GRK2, bead flow cytometry (AID 488806;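 active means aptamer binding inhibition above 30%, about 3 SD of noise from non-fluorescent compounds; inactive means inhibition at or below 30%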). Particulars: bead-bound GRK2, FAM-aptamer displacement, at 10 µM, stronger effect = higher value.
Chain of Beta-adrenergic receptor kinase 1 (Homo sapiens) (P25098 whole entry, looked up): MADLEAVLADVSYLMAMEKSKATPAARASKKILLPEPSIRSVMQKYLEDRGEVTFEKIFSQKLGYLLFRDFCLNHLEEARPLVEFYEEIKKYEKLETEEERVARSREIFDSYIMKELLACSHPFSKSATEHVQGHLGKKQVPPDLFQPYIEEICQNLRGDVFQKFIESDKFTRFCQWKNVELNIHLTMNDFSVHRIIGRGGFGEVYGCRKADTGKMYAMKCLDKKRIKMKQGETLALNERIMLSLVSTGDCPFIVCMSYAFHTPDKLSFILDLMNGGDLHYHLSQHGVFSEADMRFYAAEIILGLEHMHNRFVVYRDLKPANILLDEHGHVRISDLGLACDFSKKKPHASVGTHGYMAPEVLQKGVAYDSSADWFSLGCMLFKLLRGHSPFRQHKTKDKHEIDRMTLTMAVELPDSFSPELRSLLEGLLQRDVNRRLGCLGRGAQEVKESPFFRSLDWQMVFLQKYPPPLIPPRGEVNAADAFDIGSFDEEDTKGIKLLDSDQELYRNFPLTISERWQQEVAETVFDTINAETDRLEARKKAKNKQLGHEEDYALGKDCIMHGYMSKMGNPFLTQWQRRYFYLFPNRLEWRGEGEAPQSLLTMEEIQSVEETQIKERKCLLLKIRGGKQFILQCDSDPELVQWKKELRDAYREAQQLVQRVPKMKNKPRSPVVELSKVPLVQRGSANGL
Experiment [10] addresses Beta-2 adrenergic receptor (Homo sapiens) (UniProt P07550). The experiment is described as follows: beta2AR agonists driving receptor internalization, pilot screen, cell-based, FAP fluorogen, flow cytometry, validation set (AID 504459;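 active means percent response above 42, roughly 3 SD of non-fluorescent test compounds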;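 further: agonist-driven loss of surface beta2AR via internalization measured by FAP dye flow cytometry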). Particulars: Am2.2-beta2AR cells, FAP surface receptor flow cytometry; at 10 µM; stronger effect = higher value.
Experiment [11] addresses AP-2 complex subunit beta (Homo sapiens) (UniProt P63010). Description: inhibitors of arrestin peptide binding to AP2, pilot screen, biochemical, validation set, GST-AP2 beads, flow cytometry (AID 504541;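 active means inhibition above 54%, about 3 SD of non-fluorescent compounds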;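 further: AP2 carries R879A mutation and is captured from E. coli lysate; bead-bound FITC arrestin peptide fluorescence measuring arrestin peptide binding to AP2; 0% = DMSO wells and 100% = excess unlabeled arrestin peptide control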). Particulars: FITC arrestin peptide, at 10 µM, stronger effect = higher value, AP2 beta2 appendage fragment, R879A mutant.
Experiment [12] can be described thus: yeast V-ATPase proton transport modulators, S. cerevisiae, pHLuorin, HTS validation (AID 504600; in the data active means response above about 15%;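 further: plate controls were DMSO for no effect and reference compound for full effect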). Particulars: S. cerevisiae pHLuorin cytosolic pH, at 10 µM, stronger effect = higher value.
Experiment [13] has as its system anti-desmoglein-3 scFv antibody binding to human DSG3. Description: inhibitors of anti-DSG3 scFv binding to DSG3, pilot screen, biochemical, validation compound set, bead-based, flow cytometry (AID 588368;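 active means binding below the plate cutoff, the plate median minus 3 SD, with a reading above zero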;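 further: signal is the median channel fluorescence of bead-bound GFP antibody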). Particulars: Protein G beads, DSG3-Fc, scFv-GFP binding, at 10 µM, stronger effect = lower value.
The nature of experiment [14]: inhibitors of fungal efflux pumps CDR1, CDR2, MDR1, pilot screen, validation compound set, multiplex, phenotypic (AID 588506;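 active means efflux inhibition above 0.42, the validation set average plus 4 SD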;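 further: Nile Red retained in cells so higher fluorescence means more efflux inhibition; 0 = negative control wells and 1 = enniatin B 25 µM full block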). Particulars: S. cerevisiae pump-expressing triplex, Nile Red efflux flow cytometry; at 10 µM; stronger effect = higher value; the pumps come from Candida albicans.
The target of experiment [15] is ATP-binding cassette sub-family B member 6 (Homo sapiens) (UniProt Q9NP58). Description: ABCB6 transporter inhibitors, pilot screen, K562-ABCB6 cells, flow cytometry, validation set (AID 588550;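 active means inhibition above the screen-wide mean plus 3 SD, about 51%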;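 further: 0% = DMSO wells and 100% = benzethonium chloride 70 µM positive control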). Particulars: K562-ABCB6 porphyrin accumulation, 1 h, at 10 µM, stronger effect = higher value.
Chain of ATP-binding cassette sub-family B member 6 (Homo sapiens) (Q9NP58 whole entry, looked up): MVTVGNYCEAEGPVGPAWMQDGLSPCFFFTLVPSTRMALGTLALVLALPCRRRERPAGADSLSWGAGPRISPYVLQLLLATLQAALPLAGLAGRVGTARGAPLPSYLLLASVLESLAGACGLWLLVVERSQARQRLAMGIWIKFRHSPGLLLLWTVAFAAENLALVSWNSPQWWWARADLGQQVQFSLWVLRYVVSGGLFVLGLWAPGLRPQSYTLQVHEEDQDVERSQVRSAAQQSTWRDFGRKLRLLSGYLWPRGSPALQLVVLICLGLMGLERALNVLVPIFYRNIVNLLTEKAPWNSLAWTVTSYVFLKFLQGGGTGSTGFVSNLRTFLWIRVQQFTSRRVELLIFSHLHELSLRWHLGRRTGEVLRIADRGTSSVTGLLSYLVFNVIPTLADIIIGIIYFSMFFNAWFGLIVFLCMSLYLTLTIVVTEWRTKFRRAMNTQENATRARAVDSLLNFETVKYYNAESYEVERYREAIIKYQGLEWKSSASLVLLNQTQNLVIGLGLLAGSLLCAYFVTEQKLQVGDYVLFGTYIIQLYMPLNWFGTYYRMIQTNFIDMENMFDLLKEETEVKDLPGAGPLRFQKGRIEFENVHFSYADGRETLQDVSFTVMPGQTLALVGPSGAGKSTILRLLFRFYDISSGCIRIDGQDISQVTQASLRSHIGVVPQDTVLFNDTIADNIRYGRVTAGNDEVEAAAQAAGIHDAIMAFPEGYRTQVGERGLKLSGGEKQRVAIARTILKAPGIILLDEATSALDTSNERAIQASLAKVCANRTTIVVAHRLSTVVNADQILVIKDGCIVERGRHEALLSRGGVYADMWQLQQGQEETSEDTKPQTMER
A short description of experiment [16]: promoters of myeloid differentiation in arrested cells, primary screen, cell-based, GFP/MAC1 double positive, flow cytometry, validation set (AID 588685).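 Further: compound exposure lasts four days before antibody staining and flow analysis; 0% = DMSO wells and 100% = 5 µM fulvestrant positive control.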 Particulars: ER-HoxA9 marrow cells, stronger effect = higher value, normalized: vehicle 0, fulvestrant 100.

Chain of Beta-2 adrenergic receptor (Homo sapiens) (P07550 whole entry, looked up): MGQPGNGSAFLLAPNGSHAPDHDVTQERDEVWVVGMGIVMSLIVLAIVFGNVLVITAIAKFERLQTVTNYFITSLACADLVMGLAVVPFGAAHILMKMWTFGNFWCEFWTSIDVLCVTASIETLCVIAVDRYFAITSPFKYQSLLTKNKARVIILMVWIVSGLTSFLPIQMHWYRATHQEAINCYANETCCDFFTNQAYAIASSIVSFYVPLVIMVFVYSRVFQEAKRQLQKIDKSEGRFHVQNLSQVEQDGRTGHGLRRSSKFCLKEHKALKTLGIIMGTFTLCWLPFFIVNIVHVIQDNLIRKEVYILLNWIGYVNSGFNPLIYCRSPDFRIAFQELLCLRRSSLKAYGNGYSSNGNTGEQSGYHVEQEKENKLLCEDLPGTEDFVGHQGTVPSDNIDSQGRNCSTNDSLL
Chain of AP-2 complex subunit beta (Homo sapiens) (P63010 whole entry, looked up, the tested form may be a part, one chain of several): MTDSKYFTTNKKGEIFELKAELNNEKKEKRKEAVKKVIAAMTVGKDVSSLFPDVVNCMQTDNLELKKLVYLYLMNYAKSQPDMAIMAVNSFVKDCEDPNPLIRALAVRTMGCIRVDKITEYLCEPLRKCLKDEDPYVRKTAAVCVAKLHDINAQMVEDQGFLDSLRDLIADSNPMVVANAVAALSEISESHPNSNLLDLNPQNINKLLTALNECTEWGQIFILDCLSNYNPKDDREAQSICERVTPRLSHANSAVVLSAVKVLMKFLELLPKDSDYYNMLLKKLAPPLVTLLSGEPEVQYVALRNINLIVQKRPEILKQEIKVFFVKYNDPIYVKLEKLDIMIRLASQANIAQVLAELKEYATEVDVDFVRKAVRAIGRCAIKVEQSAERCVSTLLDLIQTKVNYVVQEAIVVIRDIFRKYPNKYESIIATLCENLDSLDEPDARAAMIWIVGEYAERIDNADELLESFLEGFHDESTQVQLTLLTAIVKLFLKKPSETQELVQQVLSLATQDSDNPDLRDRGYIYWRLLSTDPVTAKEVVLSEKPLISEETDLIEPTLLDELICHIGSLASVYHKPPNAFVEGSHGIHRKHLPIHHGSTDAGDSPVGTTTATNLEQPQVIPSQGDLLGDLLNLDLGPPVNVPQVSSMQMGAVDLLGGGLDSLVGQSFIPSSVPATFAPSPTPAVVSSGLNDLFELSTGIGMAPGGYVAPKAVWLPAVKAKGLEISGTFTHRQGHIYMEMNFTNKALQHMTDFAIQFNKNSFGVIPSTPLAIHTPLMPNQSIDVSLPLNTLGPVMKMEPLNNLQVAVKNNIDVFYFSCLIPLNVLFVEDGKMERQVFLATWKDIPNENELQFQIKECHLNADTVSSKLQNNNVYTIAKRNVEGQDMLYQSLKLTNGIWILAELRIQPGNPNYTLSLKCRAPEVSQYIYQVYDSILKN

On to `COCCCN1C(=O)C(=O)/C(=C(/O)c2ccc3c(c2)CC(C)O3)C1c1cccnc1` (stereo not given), for which the percent of DMSO control GFP in experiment [1] was 101% (inactive). Further, the GFP response vs DMSO in experiment [2] was 102% (inactive); in experiment [4], 114% (inactive). Further, the percent response of DMSO control in [3] is 101% (inactive). Further, the GFP response, % of DMSO in experiment [5] was 111% (inactive). In addition, in experiment [6], the double positive events amounted to 59%. Further, in experiment [6], the vesicle binding response was 137% (inactive). For the same compound, the inhibition was 3.14% (inactive) in experiment [7], 1.96% (inactive) in experiment [11] and 4% (inactive) in experiment [15]. Further, the superoxide response (% of plate) in experiment [8] was 97.1% (inactive). Also, the aptamer binding inhibition in experiment [9] is -1% (inactive). Further, the response was -22.5% (inactive) in experiment [10] and -1.78% (inactive) in experiment [12]. The binding (% of control) in experiment [13] was 108% (inactive). In addition, in experiment [14], the efflux inhibition (fraction of control) is 0 (inactive). In addition, in experiment [16], the differentiation response was -9.91% (inactive).

Turning to `NS(=O)(=O)c1cc2c(cc1Cl)NC(C1C[C@H]3C=C[C@@H]1C3)NS2(=O)=O` (stereo not given in full), in experiment [1], the percent of DMSO control GFP was 104% (inactive). Besides, the values for the GFP response vs DMSO in [2] and in [4] were 106% (inactive) and 105% (inactive), respectively. Also, the percent response of DMSO control in experiment [3] was 105% (inactive). Besides, in experiment [5], the GFP response, % of DMSO was 106% (inactive). In experiment [6], this compound returned a double positive events of 61.8%. Moreover, the vesicle binding response in experiment [6] is 153% (inactive). Moreover, the inhibition is -19.9% (inactive) in experiment [7], 11.5% (inactive) in experiment [11] and 10% (inactive) in experiment [15]. For the same compound, the superoxide response (% of plate) in [8] was 98.5% (inactive). Also, the aptamer binding inhibition in experiment [9] is 2% (inactive). The response was -2.86% (inactive) in experiment [10] and -7.8% (inactive) in [12]. For the same compound, in [13], the binding (% of control) is 97.3% (inactive). Further, in experiment [14], the efflux inhibition (fraction of control) is 0.03 (inactive). In experiment [16], the differentiation response is -17.7% (inactive).

As for `COc1ccc(-c2c[n+](CC(=O)OC3CC(C)CCC3C(C)C)c3n2CCC3)cc1` (stereo not given), the percent of DMSO control GFP in experiment [1] was 99.5% (inactive). Besides, the results for the GFP response vs DMSO in [2] and in experiment [4] were 105% (inactive) and 97% (inactive), respectively. Moreover, the percent response of DMSO control in experiment [3] was 102% (inactive). Moreover, in [5], the GFP response, % of DMSO was 98.6% (inactive). For the same compound, the double positive events in experiment [6] amounted to 57.8%. Also, in experiment [6], the vesicle binding response was 42.8% (inactive). Also, the inhibition is 5.61% (inactive) in [7], -5.29% (inactive) in experiment [11] and 6% (inactive) in experiment [15]. Besides, the superoxide response (% of plate) in experiment [8] was 97.3% (inactive). In experiment [9], the aptamer binding inhibition was -6% (inactive). The response in experiment [10] was -0.25% (inactive); in [12], 8.78% (inactive). For the same compound, the binding (% of control) in experiment [13] was 108% (inactive). Moreover, the efflux inhibition (fraction of control) in experiment [14] was 0.28 (inactive). For the same compound, in experiment [16], the differentiation response is -3.11% (inactive).

With `CCCC(CCC)C(=O)OC1C[C@H]2CC[C@@H](C1)[N+]2(C)C` (stereo not given in full), the percent of DMSO control GFP in experiment [1] is 95.2% (inactive). Also, the GFP response vs DMSO was 132% (inactive) in experiment [2] and 80.9% (inactive) in experiment [4]. In experiment [3], the percent response of DMSO control is 93.9% (inactive). Besides, the GFP response, % of DMSO in experiment [5] is 94.9% (inactive). In [6], this compound returned a double positive events of 59.5%. Moreover, the vesicle binding response in [6] is 155% (inactive). In addition, the results for the inhibition in experiment [7], in experiment [11] and in [15] were 14.2% (inactive), -1.17% (inactive) and 9% (inactive), respectively. Further, the superoxide response (% of plate) in [8] was 108% (inactive). The aptamer binding inhibition in [9] was 7% (inactive). In addition, the response in experiment [10] was -2.34% (inactive); in [12], 0.47% (inactive). Moreover, in [13], the binding (% of control) was 101% (inactive). In addition, the efflux inhibition (fraction of control) in [14] was 0.27 (inactive). The differentiation response in [16] was 3.28% (inactive).

As to `c1cnc(N2CCN(Cc3ccc4c(c3)OCO4)CC2)nc1`, the percent of DMSO control GFP in [1] was 101% (inactive). In addition, the GFP response vs DMSO in [2] is 101% (inactive); in experiment [4] it was 97% (inactive). In [3], the percent response of DMSO control was 102% (inactive). In addition, in experiment [5], the GFP response, % of DMSO was 103% (inactive). Also, the double positive events in experiment [6] turned out to be 73.9%. The vesicle binding response in [6] is 330% (inactive). The inhibition in [7] is 2.93% (inactive); in [11], 2.85% (inactive); in [15], 2% (inactive). The superoxide response (% of plate) in [8] was 103% (inactive). The aptamer binding inhibition in [9] was -1% (inactive). Also, the response is 2.78% (inactive) in [10] and 0.81% (inactive) in experiment [12]. Moreover, the binding (% of control) in experiment [13] is 105% (inactive). Further, the efflux inhibition (fraction of control) in [14] was 0.235 (inactive). Further, the differentiation response in experiment [16] was -13.3% (inactive).

In general, inhibition refers to the relative decrease from the control value, in per cent.
